# Results as given in the antibiotic and cytotoxicity screens of Wong et al. (2023).
# The whole screen tested about 39,000 compounds, of which about 3,300 (8.5%) were called active. The sample as a whole holds a higher share of actives than the screen did.
# Tested on: HepG2
# Assay: cytotoxicity call (relative viability < 0.9)
# Conditions: 10 µM
row,SMILES,cytotoxicity call
1,C[C@@H]1CCCCO[C@H](CN(C)S(=O)(=O)c2ccc(Cl)cc2)[C@@H](C)CN([C@@H](C)CO)C(=O)c2cc(NS(=O)(=O)c3ccccc3)ccc2O1,inactive
2,C=CCC[C@H](Cc1ccc(F)cc1)C(=O)OC[C@@H](NC(=O)[C@@H](CC=C)CC(=O)N[C@H](CO)Cc1ccccc1)C(C)(C)C,inactive
3,c1ccc(-c2n[nH]c3c2CCC3)cc1,inactive
4,C[C@H](CO)N1C[C@H](C)[C@@H](CN(C)C(=O)Nc2cccc3ccccc23)Oc2c(NS(=O)(=O)c3ccc(F)cc3)cccc2C1=O,inactive
5,CC(C)NC(=O)N(C)C[C@H]1Oc2ccc(NC(=O)Cc3ccccc3)cc2CC(=O)N([C@H](C)CO)C[C@@H]1C,inactive
6,COCCNC(=O)C[C@H]1CC[C@H]2[C@@H](COC[C@H](O)CN2C(=O)Nc2ccccc2OC)O1,inactive
7,CC1=NNC(=O)CC1,inactive
8,COc1cccc(NC(=O)N(C)C[C@@H]2Oc3ncc(C#Cc4cccnc4)cc3C(=O)N([C@@H](C)CO)C[C@H]2C)c1,inactive
9,C[C@@H]1CCCCO[C@@H](CN(C)S(=O)(=O)c2ccc(F)cc2)[C@@H](C)CN([C@@H](C)CO)C(=O)c2cc(NC(=O)Nc3ccc(C(F)(F)F)cc3)ccc2O1,active
10,Cc1ccc(S(=O)(=O)c2c[nH]c(=O)[nH]2)cc1,inactive
11,Cc1noc(C)c1NC(=O)N(C)C[C@H]1Oc2c(NC(=O)Nc3cccc4ccccc34)cccc2C(=O)N([C@@H](C)CO)C[C@@H]1C,inactive
12,CC(C)CN[C@H]1CCS(=O)(=O)C1,inactive
13,C[C@@H]1CCCCO[C@H](CN(C)Cc2ccncc2)[C@@H](C)CN([C@@H](C)CO)C(=O)c2cc(NC(=O)Nc3ccc(F)cc3)ccc2O1,inactive
14,C[C@H](CO)N1C[C@H](C)[C@H](CN(C)Cc2ccc(C(=O)Nc3ccccc3N)cc2)OCCCC[C@H](C)Oc2ccc(N(C)C)cc2C1=O,inactive
15,NC(=O)NS(=O)(=O)c1ccc(N)cc1,inactive
16,O=C1NC(=O)[C@H]2CC[C@H]2N1,inactive
17,C[C@H](CO)N1C[C@H](C)[C@H](CN(C)C(=O)Nc2ccc(F)cc2)OCCCC[C@H](C)Oc2ccc(NS(=O)(=O)c3ccc(F)cc3)cc2C1=O,inactive
18,C[C@H](CO)N1C[C@H](C)[C@H](CN(C)C(=O)NC2CCCCC2)Oc2ccc(NC(=O)Nc3cccc4ccccc34)cc2CC1=O,inactive
19,C=CCOC(=O)[C@H]1[C@@H]2C(=O)O[C@@H](c3ccccc3)[C@@H](c3ccccc3)N2[C@@H](c2ccc(OCCOC(=O)[C@H]3C[C@H]4C(=O)N[C@@H](CC(C)C)C(=O)N4[C@H]3c3ccc(O)cc3)cc2)[C@]12C(=O)Nc1ccc(I)cc12,inactive
20,C[C@H](N[C@@H](CCc1ccccc1)C(=O)O)C(=O)N1CCC[C@H]1C(=O)O,inactive
21,Cc1noc(C)c1NC(=O)Nc1ccc2c(c1)C(=O)N([C@@H](C)CO)C[C@H](C)[C@@H](CN(C)C(=O)C1CCCCC1)OCCCC[C@@H](C)O2,inactive
22,C[C@@H]1CCCCO[C@H](CN(C)CC2CCCCC2)[C@H](C)CN([C@H](C)CO)C(=O)c2cc(NC(=O)Nc3ccc4c(c3)OCO4)ccc2O1,inactive

row,SMILES,cytotoxicity call
1,O=C(C[C@@H]1CC[C@@H]2[C@H](COC[C@H](O)CN2Cc2ccccc2F)O1)N[C@H]1CCN(Cc2ccccc2)C1,inactive
2,CN(C)C(=O)C[C@H]1CC[C@@H]2[C@H](COc3ccc(NS(=O)(=O)c4cccc(F)c4)cc3C(=O)N2C)O1,inactive
3,C[C@H]1CCCCO[C@H](CN(C)CC2CC2)[C@@H](C)CN([C@@H](C)CO)C(=O)c2cc(NC(=O)Nc3ccccc3)ccc2O1,inactive
4,COc1ccccc1-c1cccc(-c2nc(C(=O)Nc3nccs3)cc3c2[C@H](CCO)N(C(=O)CC2CC2)C3)c1,inactive
5,COc1ccc(S(=O)(=O)Nc2ccc3c(c2)CC(=O)N([C@@H](C)CO)C[C@H](C)[C@H](CN(C)S(=O)(=O)c2ccccc2)O3)cc1,inactive
6,COc1ccc(S(=O)(=O)N(C)C[C@@H]2Oc3ccc(NS(=O)(=O)c4cccs4)cc3C(=O)N([C@@H](C)CO)C[C@@H]2C)cc1,active
7,Cc1ccc(S(=O)(=O)N(C)C[C@H]2Oc3ccc(NS(=O)(=O)c4c(C)noc4C)cc3C(=O)N([C@@H](C)CO)C[C@H]2C)cc1,inactive
8,C[C@H]1CN([C@@H](C)CO)C(=O)c2cc(NC(=O)Cc3cn(C)c4ccccc34)ccc2O[C@H]1CN(C)C(=O)Nc1ccc(C(F)(F)F)cc1,inactive
9,C[C@H](CO)N1C[C@H](C)[C@H](CN(C)S(=O)(=O)c2ccc(F)cc2)OCCCC[C@H](C)Oc2ccc(NC(=O)CCC(F)(F)F)cc2C1=O,inactive
10,CC(C)NC(=O)Nc1ccc2c(c1)C(=O)N([C@H](C)CO)C[C@H](C)[C@@H](CN(C)Cc1ccccc1)OCCCC[C@H](C)O2,inactive
11,CC(C)CC#Cc1ccc2c(c1)O[C@H](CN(C)S(=O)(=O)c1cccc(F)c1)[C@H](C)CN([C@@H](C)CO)S2(=O)=O,active
12,C[C@@H]1CN([C@@H](C)CO)S(=O)(=O)c2ccc(C#CC3(O)CCCC3)cc2O[C@@H]1CN(C)C(=O)c1cccnc1,inactive
13,COC(=O)[C@@H](N)CS[C@H]1CCCCO1,inactive
14,O=C(C1=C[C@@H](c2csc3ccccc23)C[C@@H](OCc2ccc(CO)cc2)O1)N1CCN(Cc2ccccc2)CC1,inactive
15,C[C@H]1CCCCO[C@@H](CN(C)CC2CCCCC2)[C@@H](C)CN([C@@H](C)CO)C(=O)c2cc(NC(=O)C3CCCCC3)ccc2O1,inactive
16,CC(C)c1c(C(=O)Nc2ccccc2)c(-c2ccccc2)c(-c2ccc(F)cc2)n1CC[C@@H](O)C[C@@H](O)CC(=O)O,inactive
17,CC(C)CCCC(C)C1CCC2C3CC(=O)C4CC(O)CCC4(C)C3CCC12C (stereo not drawn) [5alpha-CHOLESTAN-3beta-OL-6-ONE ],inactive
18,COc1ccc(S(=O)(=O)Nc2ccc3c(c2)CC(=O)N([C@@H](C)CO)C[C@H](C)[C@H](CN(C)Cc2ccc(-c4ccccc4)cc2)O3)cc1,active
19,C[C@H]1CN([C@@H](C)CO)C(=O)c2cc(NC(=O)Cc3ccccc3)ccc2O[C@@H]1CN(C)Cc1ccc(Cl)c(Cl)c1,inactive
20,O=C(NC1(C(F)(F)F)Oc2cc(Cl)c(Cl)cc2O1)C1=C(N2CCOCC2)/C(=C/c2ccccc2)CC1,active
21,Cc1cc(C(=O)Nc2cccc3c2O[C@@H](CN(C)C(=O)Nc2ccc4c(c2)OCO4)[C@H](C)CN([C@@H](C)CO)C3=O)n(C)n1,inactive
22,Cn1c(=O)[nH]c(=O)c2c1ncn2CCNCc1ccco1,inactive
